From PubChem BioAssay
The list is not random: actives were taken first. Their share in the collection is about 4.6%.
PfHsp90 set2 = inhibits growth of yeast expressing Plasmodium falciparum Hsp90; S. cerevisiae expressing PfHsp90, BacTiter-Glo ATP, 48 h; yeast lacking PDR1 and PDR3 efflux regulators; inhibition, % at 9.4 µM; actives 0.32% (n = 310,000);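 active = every replicate shows inhibition above about 80%, whatever the replicate mean, limit read from the data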;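 note: 0% = DMSO neutral controls and 100% = 20 µM radicicol positive controls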
SKKanGAS inh = inhibitors of SKKanGAS S. pyogenes growth in kanamycin (SK-promoter or general growth effect); actives 1.3% (n = 300,000); BacTiter-Glo, 6 h; inhibition, % at 7.5 µM;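 active = mean replicate score, as percent of positive control median, at least 50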;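 note: strain carries kanamycin resistance gene driven by streptokinase promoter and grows in 40 µg/ml kanamycin; loss of luminescence reflects streptokinase promoter inhibition or plain growth inhibition; 0% = median of DMSO wells and 100% = positive control at its reference dose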
TIM10 inh = inhibits growth of TIM10 yeast strain; S. cerevisiae TIM10 strain growth, BacTiter-Glo luminescence, 24 h; inhibition, % at 10 µM; actives 1.4% (n = 330,000); AID 463195;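 active = inhibition of 40% or more at the single tested concentration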;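 note: wild-type TIM10 isogenic control strain grown at permissive 25 °C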
tim23-1 inh = inhibits growth of tim23-1 mutant yeast; S. cerevisiae tim23-1 growth, BacTiter-Glo luminescence, 24 h; inhibition, % at 20 µM; actives 1.3% (n = 330,000);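 active = growth inhibition of the mutant yeast at or above 50%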;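 note: temperature-sensitive mutant grown at 25 °C; plate controls were DMSO-treated mutant yeast for no effect and medium wells lacking yeast for full effect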
tim10-1 inh = inhibits growth of tim10-1 mutant yeast; S. cerevisiae tim10-1 ts strain growth, BacTiter-Glo, 24 h; inhibition, % at 20 µM; actives 2.2% (n = 330,000);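 active = inhibition of at least 40%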;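 note: mutant grown at 25 °C; 0% = DMSO wells with yeast and 100% = wells holding no yeast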
NLRP3 yeast inh = NALP3 inhibition in yeast; Yeast reconstituted NLRP3/ASC/caspase-1, beta-gal luminescence, 24 h; inhibition, % at 10 µM; actives 0.39% (n = 330,000); AID 2825;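 active = inhibition of 50% or more; inactive = inhibition below 50%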;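 note: plate controls were induced DMSO wells for no effect and uninduced yeast grown without galactose for full effect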
NALP3 confirm = confirmation of NALP3 inhibitors in yeast. actives 81% (n = 1,300). yeast expressing human NALP3, luminescence. inhibition, % at 10 µM. shares compounds with NLRP3 yeast inh; in the data active = inhibition above about 48%
Casp1 ASC ctr = active in yeast caspase-1-ASC counter-screen for NALP3 inhibitors. actives 66% (n = 1,000). inhibition, % at 10 µM. shares compounds with NLRP3 yeast inh. yeast expressing Caspase-1-ASC, luminescence counter screen. AID 488784
NALP3 yeast rt = yeast NALP3 inhibition, confirmed on retest; shares compounds with NLRP3 yeast inh; inhibition, % at 10 µM; actives 53% (n = 1,000); yeast expressing human NALP3, luminescence read-out
* = called active by the depositor; / = not tested or not shown. Cut-off read from the data, not from the text of the source, unless noted: active = inhibition above about 50%; inactive = the rest.

SMILES | PfHsp90 set2 | SKKanGAS inh | TIM10 inh | tim23-1 inh | tim10-1 inh | NLRP3 yeast inh | NALP3 confirm | Casp1 ASC ctr | NALP3 yeast rt
Cc1noc(C)c1C(=O)Nc1nc2ccccc2s1 | / | / | 4 | 16 | 12 | 50* | 49* | 39 | 31
COc1cccc2oc3cc(C#CC4(O)CCCCC4)ccc3c(=O)c12 | 22 | 36 | 0 | 9 | 33 | 57* | 60* | 62* | 48
NCCc1nnc(SCC(=O)Nc2cccc(Cl)c2)o1 | -10 | -3 | -2 | 6 | 1 | 52* | 75* | 57* | 68*
CCOc1ccc(NC(=O)c2csc3c2CCCC3)cc1 | 1 | -13 | -9 | 16 | 14 | 52* | 46 | / | /
COc1cccc(NC(=O)c2cnn(-c3ccccc3)c2C)c1 | 15 | -7 | 1 | 22 | -3 | 51* | 59* | 50 | 44
CCC(CNC(=O)c1c(C)nn(-c2ccccc2)c1Cl)c1ccccc1 (configuration not stated) | 21 | -1 | 13 | 20 | -14 | 22 | / | / | /
C=CCOC(=O)C1=C[C@@H](c2cn(C(C)=O)c3ccccc23)C[C@@H](OCc2ccc(CO)cc2)O1 | 23 | 11 | 23 | 30 | 22 | 2 | / | / | /
COc1ccc(NC(=O)c2ccc(F)c(F)c2)c2ccccc12 | 11 | -14 | 4 | 2 | -3 | 50* | 61* | 27 | 44
C=CCn1c(O)c(N=Nc2ccccc2)c2ccccc21 | 5 | 0 | 4 | 7 | -10 | 17 | / | / | /
CN(C)c1ccc(/C=C(\C#N)c2ccccn2)cc1 | 20 | 8 | 30 | 33 | 29 | 51* | 34 | / | /
Cc1nnc(-c2ccc(Cl)cc2)nc1NCCN(C)C | 45 | -9 | 2 | -6 | 5 | -3 | / | / | /
O=C(c1ccco1)N1CCN(c2ncnc3c(-c4ccc(Cl)cc4)nsc23)CC1 | 17 | 5 | 2 | 3 | -3 | -8 | / | / | /
CC12CC3(C)CC(C)(C1)CC(NC(=O)N1CCCC1)(C2)C3 | -24 | 5 | 38 | 47 | 36 | 94* | 49* | 98* | 99*
CCn1c(SCC(=O)OC2CCCCC2)nc2ccccc2c1=O | -7 | -2 | -11 | 2 | -12 | 51* | 71* | 50* | 49
COC(=O)c1cc(CNC(=O)c2cccc(Cl)c2Cl)ccc1OC | / | 0 | -5 | -5 | 9 | 3 | / | / | /
COc1cc(-c2nc3ccccn3c2/N=C/c2cc(OC)c(O)cc2Cl)ccc1O | -48 | 12 | 18 | 29 | 29 | -105 | -19 | / | /
Cc1ccc(N2C(=O)C3N=NN(CC(=O)N4N=C(c5ccccc5)CC4c4ccccc4)C3C2=O)cc1 (configuration not stated) | -24 | 21 | 20 | 24 | 4 | 65* | 61* | 18 | 36
Cc1ccc2cc([N+](=O)[O-])ccc2n1 | 7 | 11 | -16 | -5 | -26 | 9 | / | / | /
C/C(=N\Nc1ccc(Cl)c(C(=O)O)c1)c1ccccn1 | -21 | 1 | -16 | -4 | -2 | -16 | / | / | /
Cc1cc(N2C(=O)C3C4CC(c5ccccc5)C(C4)C3C2=O)no1 (configuration not stated) | -21 | 2 | 3 | 12 | 19 | 10 | / | / | /
COC(=O)c1ccc(/C=C(\C#N)c2ccccn2)cc1 | 15 | 18 | -7 | 23 | -3 | 63* | 52* | 47 | 50
Cc1ccc(N(C)/N=C/c2ccc(Cl)cc2Cl)nn1 | -34 | 1 | -2 | 39 | 13 | 12 | / | / | /
O=C(Nc1ccccc1)c1cc2ccccc2o1 | 0 | 14 | -5 | 35 | -9 | 52* | 51* | 53* | 53*
CC(C)c1ccc2[nH]c(O)c(N=NC(=S)NCCc3ccccc3)c2c1 | -6 | 43 | 17 | 1 | 25 | 13 | / | / | /
O=C(Oc1coc(CSc2ncccn2)cc1=O)c1ccco1 | 2 | 11 | 29 | 16 | 22 | -2 | / | / | /
COCc1cc(=O)[nH]c(Nc2nc(C)c3cc(OC)ccc3n2)n1 | / | 5 | 22 | 15 | -7 | 21 | / | / | /
